# Measurements taken from paper PMC5540273 (PLoS ONE, 2017).
# Experiments:
# Conditions in all cases: concentration: 1 μM, replicates: in singlicate; n = 1
# TIE2 = system: T1, TIE2
# T1 construct: gene TEK
# TLK1 = system: TLK1
# TLK2 = system: TLK2
# TNIK = system: TNIK
# TNK1 = system: TNK1
# TNK2 = system: TNK2
# TNNI3K = system: TNNI3K
# TRKA = system: T2, TRKA
# T2 construct: gene NTRK1
# TRKB = system: TRKB
# TRKC = system: T3, TRKC
# T3 construct: gene NTRK3
# 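Note: KINOMEscan kinase panel screen.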
Compound,%Inh (TIE2) [%],%Inh (TLK1) [%],%Inh (TLK2) [%],%Inh (TNIK) [%],%Inh (TNK1) [%],%Inh (TNK2) [%],%Inh (TNNI3K) [%],%Inh (TRKA) [%],%Inh (TRKB) [%],%Inh (TRKC) [%]
CN1C(=O)C(Nc2ccccc2)=C(c2ccccc2)C1=O [SB-300079],0,3,41,7,0,0,0,0,9,11
COc1ccc(-c2cc3c(C)nc(N)nc3n([C@H]3CC[C@H](OCCO)CC3)c2=O)cn1,0,14,0,0,34,0,1,0,0,0
CCC(=O)c1c(-c2ccccc2)c2cc(Cl)ccc2c(=O)n1Cc1cc(S(C)(=O)=O)n(CCC(C)(C)O)n1,5,1,0,2,28,0,13,0,0,31
CCn1c(-c2nonc2N)nc2ccccc21 [SB-693162/GW549034],0,5,0,0,0,0,0,20,43,15
Cc1ccc(Oc2ccc(Nc3ncnc4cc[nH]c34)cc2C)cn1,13,6,12,0,0,12,3,42,14,17
O=C(Nc1n[nH]c2cc(-c3ccccc3F)ccc12)C1CC1 [SB-733371],26,2,0,76,0,0,0,53,0,19
CCS(=O)c1ccc(-c2coc3ccc(-c4nnc(C)o4)cc23)cc1 (stereo not shown),10,17,0,12,0,3,0,28,5,5
CCC(=O)c1c(-c2ccccc2)c2cc(Cl)ccc2c(=O)n1Cc1cc(C(=O)NC2CC2)n(C)n1,0,8,0,0,0,0,0,0,0,7
CN1C(=O)C(Nc2cc(Cl)c(O)c(Cl)c2)=C(c2ccc(Cl)cc2)C1=O [SB-404321],0,0,0,0,22,0,0,52,36,10
COc1ccc(CNC(=O)NC2CCN(c3ccnc(Nc4ccc(F)cc4)n3)C2)cc1 (stereo not shown) [GSK1379706],2,26,16,0,0,10,10,54,26,44
Nc1ncnc2c1ncn2-c1cccc2ccccc12 [SKF-97184],0,0,18,10,0,0,0,25,0,6
COc1cc2ncn(-c3cc(OCc4ccncc4Br)c(C(N)=O)s3)c2cc1OC [GW854278],6,18,0,39,33,0,18,0,0,7
Cc1cc(Nc2nc(-c3cccc(C)n3)nc3ccccc23)ccn1 [GW872411],13,0,15,13,25,0,0,0,0,0
O=c1cc(N2CCOCC2)nc2n(Cc3ccc(F)c(Cl)c3)ccn12 [GSK2297099],0,11,22,0,0,10,0,0,0,0
CCc1nc(-c2cccc(C)c2)c(-c2ccncc2)s1,12,24,0,59,2,0,0,11,0,0
Nc1nc(-c2ccccc2F)c(-c2ccnc3ccccc23)s1 [GW560459],3,0,0,65,0,3,94.1,0,26,31
COc1cc(Nc2nccc(N3CCC(NC(=O)C(C)c4ccc(Cl)cc4)C3)n2)cc(OC)c1OC (stereo not shown) [GSK1379757],0,0,0,0,0,6,0,63,0,43

Compound,%Inh (TIE2) [%],%Inh (TLK1) [%],%Inh (TLK2) [%],%Inh (TNIK) [%],%Inh (TNK1) [%],%Inh (TNK2) [%],%Inh (TNNI3K) [%],%Inh (TRKA) [%],%Inh (TRKB) [%],%Inh (TRKC) [%]
Nc1nc(N)c2nc(-c3ccccc3)[nH]c2n1 [SKF-12778],0,0,0,4,0,13,28,52,9,0
COC(=O)c1c(-c2ccccc2)c2cc(Br)ccc2c(=O)n1Cc1ccc(S(C)(=O)=O)cc1,3,14,0,0,0,1,0,0,0,24
Cc1nnc(-c2ccc3ncn(-c4ccc(S(C)=O)cc4)c3c2)o1 (stereo not shown),11,23,0,11,4,0,7,0,0,0
COc1cc2ncn(-c3cc(OCc4ccncc4)c(C(N)=O)s3)c2cc1OC [GSK336313],7,0,0,13,0,5,0,0,0,0
O=C(Nc1n[nH]c2nc(-c3ccccc3)c(Br)cc12)C1CC1 [SB-708998],11,0,0,14,0,10,0,28,0,11
COc1cc2ncn(-c3cc(OCCCc4ccccc4)c(C(N)=O)s3)c2cc1OC [GSK205189],0,0,0,22,12,7,0,55,0,24
COc1cccc(-n2cnc3c(N)ncnc32)c1 [SKF-97416],0,2,19,15,0,0,0,45,48,33
Nc1nccc2scc(-c3ccc4c(c3)CCN4C(=O)Cc3ccccc3)c12 [GSK2576924],13,22,3,0,0,0,0,49,0,0
COc1cccc(C2=C(N(C)c3ccccc3)C(=O)NC2=O)c1 [SB-334865],0,4,4,0,0,19,11,0,0,23
COc1cccc(C2=C(Nc3cccc(C(=O)O)c3)C(=O)NC2=O)c1 [SB-390770],37,7,0,4,0,12,8,56,0,0
COc1cc(Nc2ccnc3ccc(C(F)(F)F)cc23)cc(OC)c1OC [GW577382],0,6,0,0,14,16,24,48,0,14
COC(=O)c1c(-c2ccccc2)c2cc(Br)ccc2c(=O)n1Cc1ccc(NC(=O)CCC(=O)O)cc1,0,19,0,0,17,0,0,0,0,35
COC(=O)c1c(-c2ccccc2)c2cc(C)ccc2c(=O)n1Cc1ccccc1,0,9,0,0,0,0,0,0,0,0
COc1ccc(Nc2nccc(N3CCC(NS(=O)(=O)c4ccc(NC(C)=O)cc4)C3)n2)cc1 (stereo not shown) [GSK1379729],8,0,0,0,18,12,100,65,0,19
CCc1ccc(-c2ccc3c(c2)-c2nn(C)cc2S(=O)(=O)N3C)cc1,0,35,0,38,14,0,0,0,0,0
Cc1ccc(-c2ccc3c(ccc4sc5c(c43)NC[C@@H](C)N=C5N(C)C)n2)cn1,0,0,0,2,34,0,0,0,0,0
Fc1cccc(CSc2nnc(-c3ccc4c(c3)CCO4)o2)c1,7,0,12,0,0,8,6,3,0,28
